Experimental findings from PubChem BioAssay (NCI) are described below.

Assay [1] can be described thus: NCI Yeast Anticancer Drug Screen. Data for the rad50 strain (AID 155).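 Further: 0% = growth of vehicle-only cultures of the same strain.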 Particulars: S. cerevisiae rad50 strain growth inhibition, hits give high values. The method, boiled down: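 Readout: growth inhibition relative to vehicle-treated cultures. Compound exposure was carried out in a genetically defined yeast strain deficient in DNA damage repair.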
Assay [2] can be described thus: NCI Yeast Anticancer Drug Screen. Data for the mec2-1 strain (AID 157). Conditions: S. cerevisiae mec2-1 strain, hits give high values. The method, boiled down:
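Using mec2-1 yeast: add compound, measure growth, express inhibition versus vehicle-treated cultures.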

Assay [3] can be described thus: NCI Yeast Anticancer Drug Screen. Data for the sgs1 mgt1 strain (AID 161).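 Further: 0% = growth of cultures given vehicle only.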 Conditions: S. cerevisiae sgs1 mgt1 strain, hits give high values. The gist of the method: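 Percent growth inhibition was derived by comparing compound-exposed mutant yeast with vehicle-exposed cultures. The strain carries alterations in DNA damage repair.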
The nature of assay [4]: NCI Yeast Anticancer Drug Screen. Data for the cln2 rad14 strain (AID 165).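 Further: 0% = growth equal to vehicle treated cultures.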 Conditions: S. cerevisiae cln2 rad14 strain, hits give high values. The method, boiled down: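 Yeast strain cln2 rad14, bearing defects in cell cycle control and DNA repair, serves as the test system; values reflect growth inhibition compared with vehicle.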
Assay [5] is described as follows: NCI Yeast Anticancer Drug Screen. Data for the bub3 strain (AID 167). Conditions: S. cerevisiae bub3 mutant strain, hits give high values. The gist of the method: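 Readout: yeast growth inhibition, expressed relative to vehicle-only wells. The test organism is a mutant strain from a panel with lesions in DNA repair or checkpoint genes.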
Assay [6] can be described thus: NCI Yeast Anticancer Drug Screen. Data for the mlh1 rad18 strain (AID 175). Particulars: S. cerevisiae mlh1 rad18 strain growth inhibition, hits give high values. The method, boiled down: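 Steps: expose repair-defective yeast to compound; measure growth; express inhibition against vehicle-treated controls.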
Setting [7] is: at 5.0 µM (retest, dose inferred, filed as 0.5).
The mark [8] stands for this setting: at 50.0 µM (retest, dose inferred, filed as 5.0).

Molecules are shown by their SMILES. This is part of a sample that, as a whole, favours compounds with a hit. Of some 79,000 tested, about 15% had one in any assay. Values without a mark were called inactive. The source made the active and inactive calls. No stated cut-off is given here; in the data, active means growth inhibition above about 70%; inactive means the rest.

For `Oc1c(Cl)c(Cl)c2ncccc2c1Cl`, the growth inhibition was 14% in assay [1] (setting [7]); 13% in assay [1] (setting [8]); 55.8% in assay [1] (at 50.0 µM); 10% in assay [2] (setting [7]); 13% in assay [2] (setting [8]); -8.8% in assay [2] (at 50.0 µM). For the same compound, the growth inhibition is 11% in assay [3] (setting [7]); 15% in assay [3] (setting [8]); 49% in assay [3] (at 50.0 µM); 4% in assay [4] (setting [7]); 5% in assay [4] (setting [8]); -26.4% in assay [4] (at 50.0 µM). Further, the growth inhibition was 5% in assay [5] (setting [7]); 37% in assay [5] (setting [8]); 48.6% in assay [5] (at 50.0 µM); 7% in assay [6] (setting [7]); 12% in assay [6] (setting [8]); 45.5% in assay [6] (at 50.0 µM).
Turning to `NCCCCC(N)C(=O)Nc1ccc2ccccc2c1` (stereo not given), the growth inhibition in assay [1] (setting [7]) was -1%; in assay [1] (setting [8]), 91% (active); in assay [1] (at 50.0 µM), 99% (active); in assay [2] (setting [7]), -41%; in assay [2] (setting [8]), 37%; in assay [2] (at 50.0 µM), 99% (active). For the same compound, the growth inhibition is 0% in assay [3] (setting [7]); 75% (active) in assay [3] (setting [8]); 99.2% (active) in assay [3] (at 50.0 µM); 1% in assay [4] (setting [7]); 24% in assay [4] (setting [8]); 82.8% (active) in assay [4] (at 50.0 µM). For the same compound, the growth inhibition was -9% in assay [5] (setting [7]); 71% (active) in assay [5] (setting [8]); 99.3% (active) in assay [5] (at 50.0 µM); 0% in assay [6] (setting [7]); 83% (active) in assay [6] (setting [8]); 99% (active) in assay [6] (at 50.0 µM).
On to `O=C(/C=C(/Nc1ccccc1)C(=O)c1ccccc1)c1ccccc1`, for which the growth inhibition in assay [1] (setting [7]) was 3%; in assay [1] (setting [8]), 77% (active); in assay [1] (at 50.0 µM) it was 30.6%; in assay [2] (setting [7]), 9%; in assay [2] (setting [8]), 96% (active); in assay [2] (at 50.0 µM), 37.2%. Also, the growth inhibition is 8% in assay [3] (setting [7]); 90% (active) in assay [3] (setting [8]); 68.8% in assay [3] (at 50.0 µM); 0% in assay [4] (setting [7]); 39% in assay [4] (setting [8]); -5.1% in assay [4] (at 50.0 µM). Moreover, the growth inhibition was 13% in assay [5] (setting [7]); 33% in assay [5] (setting [8]); 74% (active) in assay [5] (at 50.0 µM); 6% in assay [6] (setting [7]); 91% (active) in assay [6] (setting [8]); 37.7% in assay [6] (at 50.0 µM).
As to `CC12CC(Sc3ccccc3N1)c1ccccc1O2` (stereo not given), the growth inhibition in assay [1] (setting [7]) is 37%; in assay [1] (setting [8]), 54%; in assay [1] (at 50.0 µM), 42.2%; in assay [2] (setting [7]) it was 28%; in assay [2] (setting [8]) it was 46%; in assay [2] (at 50.0 µM), 25.3%. For the same compound, the growth inhibition is 43% in assay [3] (setting [7]); 80% (active) in assay [3] (setting [8]); 51.8% in assay [3] (at 50.0 µM); 33% in assay [4] (setting [7]); 40% in assay [4] (setting [8]); 27.4% in assay [4] (at 50.0 µM). The growth inhibition in assay [5] (setting [7]) is 40%; in assay [5] (setting [8]) it was 73% (active); in assay [5] (at 50.0 µM), 76.3% (active); in assay [6] (setting [7]), 40%; in assay [6] (setting [8]), 73% (active); in assay [6] (at 50.0 µM), 44.5%.
With `O=C1CC2(CCN(CC3COc4ccccc4O3)CC2)C(=O)N1N1CCCCCC1` (stereo not given), the growth inhibition in assay [1] (setting [7]) was 51%; in assay [1] (setting [8]), 66%; in assay [1] (at 50.0 µM), 77% (active); in assay [2] (setting [7]), 33%; in assay [2] (setting [8]), 41%; in assay [2] (at 50.0 µM), 70.4% (active). Also, the growth inhibition in assay [3] (setting [7]) is 62%; in assay [3] (setting [8]), 66%; in assay [3] (at 50.0 µM) it was 82.8% (active); in assay [4] (setting [7]), 78% (active); in assay [4] (setting [8]), 83% (active); in assay [4] (at 50.0 µM), 84% (active). Moreover, the growth inhibition in assay [5] (setting [7]) was 48%; in assay [5] (setting [8]), 68%; in assay [5] (at 50.0 µM) it was 85.5% (active); in assay [6] (setting [7]), 37%; in assay [6] (setting [8]), 75% (active); in assay [6] (at 50.0 µM), 83.8% (active).
For the compound `Cc1cc(SCC(=O)c2ccc(Br)cc2)cc(C)[o+]1`, the growth inhibition in assay [1] (setting [7]) was -14%; in assay [1] (setting [8]), 80% (active); in assay [1] (at 50.0 µM), 94.5% (active); in assay [2] (setting [7]), 4%; in assay [2] (setting [8]) it was 95% (active); in assay [2] (at 50.0 µM), 95% (active). For the same compound, the growth inhibition in assay [3] (setting [7]) is 20%; in assay [3] (setting [8]), 81% (active); in assay [3] (at 50.0 µM), 91.5% (active); in assay [4] (setting [7]) it was -42%; in assay [4] (setting [8]), 75% (active); in assay [4] (at 50.0 µM) it was 90% (active). Also, the growth inhibition in assay [5] (setting [7]) was -5%; in assay [5] (setting [8]), 95% (active); in assay [5] (at 50.0 µM), 93.1% (active); in assay [6] (setting [7]) it was -8%; in assay [6] (setting [8]), 92% (active); in assay [6] (at 50.0 µM), 95.1% (active).
For `FC(F)(F)c1cccc(N2CCN(c3c4c(nc5ccccc35)CCCCC4)CC2)c1`, the growth inhibition is -4% in assay [1] (setting [7]); 96% (active) in assay [1] (setting [8]); 95.5% (active) in assay [1] (at 50.0 µM); 4% in assay [2] (setting [7]); 99% (active) in assay [2] (setting [8]); 97.7% (active) in assay [2] (at 50.0 µM). Besides, the growth inhibition in assay [3] (setting [7]) is 11%; in assay [3] (setting [8]), 98% (active); in assay [3] (at 50.0 µM) it was 93.8% (active); in assay [4] (setting [7]), -14%; in assay [4] (setting [8]), 96% (active); in assay [4] (at 50.0 µM), 95.5% (active). For the same compound, the growth inhibition is -4% in assay [5] (setting [7]); 97% (active) in assay [5] (setting [8]); 92% (active) in assay [5] (at 50.0 µM); 22% in assay [6] (setting [7]); 98% (active) in assay [6] (setting [8]); 95.7% (active) in assay [6] (at 50.0 µM).
As to `COC1CC2CCC(C)[C@](O)(O2)C(=O)C(=O)N2CCCCC2C(=O)OC(C(C)CC2CCC(O)C(OC)C2)CC(=O)C(C)C=C(C)C(OC(=O)CCCN2CCCC2)C(OC)C(=O)C(C)CC(C)/C=C/C=C/C=C\1C` (stereo not given in full), the growth inhibition in assay [1] (setting [7]) was 96% (active); in assay [1] (setting [8]), 98% (active); in assay [1] (at 50.0 µM), 90% (active); in assay [2] (setting [7]) it was 98% (active); in assay [2] (setting [8]), 98% (active); in assay [2] (at 50.0 µM), 92.3% (active). Also, the growth inhibition is 97% (active) in assay [3] (setting [7]); 97% (active) in assay [3] (setting [8]); 92.9% (active) in assay [3] (at 50.0 µM); 91% (active) in assay [4] (setting [7]); 96% (active) in assay [4] (setting [8]); 88.2% (active) in assay [4] (at 50.0 µM). The growth inhibition in assay [5] (setting [7]) was 97% (active); in assay [5] (setting [8]), 98% (active); in assay [5] (at 50.0 µM), 92% (active); in assay [6] (setting [7]), 96% (active); in assay [6] (setting [8]), 98% (active); in assay [6] (at 50.0 µM), 91.5% (active).
Regarding `c1cc2c3c(c1)[I+]c1cccc(c1-3)[I+]2`, the growth inhibition in assay [1] (setting [7]) is 51%; in assay [1] (setting [8]), 67%; in assay [1] (at 50.0 µM), 69.8%; in assay [2] (setting [7]) it was 34%; in assay [2] (setting [8]), 58%; in assay [2] (at 50.0 µM) it was 27.1%. The growth inhibition in assay [3] (setting [7]) is 53%; in assay [3] (setting [8]) it was 80% (active); in assay [3] (at 50.0 µM), 65.9%; in assay [4] (setting [7]), 24%; in assay [4] (setting [8]) it was 40%; in assay [4] (at 50.0 µM), 45%. Moreover, the growth inhibition was 39% in assay [5] (setting [7]); 31% in assay [5] (setting [8]); 36.3% in assay [5] (at 50.0 µM); 64% in assay [6] (setting [7]); 88% (active) in assay [6] (setting [8]); 55.9% in assay [6] (at 50.0 µM).
Take `CC12C=C3CC(OC(=O)c4ccccc4)CCC3(O1)c1ccccc12` (stereo not given): the growth inhibition in assay [1] (setting [7]) was 2%; in assay [1] (setting [8]), 69%; in assay [1] (at 50.0 µM) it was 84.8% (active); in assay [2] (setting [7]), -1%; in assay [2] (setting [8]), 77% (active); in assay [2] (at 50.0 µM), 91.5% (active). Also, the growth inhibition is 1% in assay [3] (setting [7]); 80% (active) in assay [3] (setting [8]); 90.1% (active) in assay [3] (at 50.0 µM); 3% in assay [4] (setting [7]); 2% in assay [4] (setting [8]); 10.1% in assay [4] (at 50.0 µM). Also, the growth inhibition is 4% in assay [5] (setting [7]); 76% (active) in assay [5] (setting [8]); 79.3% (active) in assay [5] (at 50.0 µM); 1% in assay [6] (setting [7]); 76% (active) in assay [6] (setting [8]); 76% (active) in assay [6] (at 50.0 µM).
